High-throughput results from PubChem.
Shown are actives, neighbours in structure and some others; about 9.4% of the full set was active somewhere.
ELG1 genotox – genotoxicity induction in ELG1-luciferase HEK293T cells; HEK293T ELG1-luciferase reporter, luminescence, 16 h; 1.3% of 330,000 active; Potency, µM (doses to about 46 µM), usual class: activators; note: nearly all actives have a fitted effect of over 60% in size
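Quantitative HTS format in 1536-well plates. HEK293T ELG1-luciferase reporter cells receive test compound and are incubated 16 hr at 37 °C, 5% CO2; ONE-Glo added, 30 min room temperature, then luminescence read.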
Rab9 promoter act – activators of Rab9 promoter. Huh7 Rab9 promoter-luciferase reporter, luminescence, 24 h. Potency, µM (series often up to 9.22 µM), most hits filed as activators. 2.8% of 320,000 active. AID 485297; note: nearly all actives have a fitted effect of over 60% in size
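Cell-based reporter: Huh7 stable for Rab9 promoter-driven luciferase, plated in reduced-serum medium with 10% FBS at 1500 cells/well, compound-treated 24 h at 37 °C, luminescence read after 10 min reagent.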
NPC1 prom act – NPC1 promoter activation; Huh7 NPC1 promoter luciferase reporter, 24 h; Potency, µM (titrated, usually from 9.22 µM), usual class: activators; 2.4% of 320,000 active; AID 485313; note: nearly all actives have a fitted effect of over 60% in size
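Quantitative HTS used a cell-based reporter: Huh7 cells stably bearing the NPC1 promoter upstream of luciferase were treated with compounds for 24 h, and promoter activation was read as luminescence.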
ELG1 repair inh – ELG1-dependent DNA repair inhibition; HEK293T ELG1-luciferase reporter, luminescence, 16 h; DNA damage induced by 5-fluorouridine; AID 504467; 2.3% of 330,000 active; Potency, µM (top dose mostly 46.1 µM), actives largely listed as inhibitors; note: nearly all actives have a fitted effect of over 55% in size
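HEK293T cells expressing luciferase-tagged ELG1 (2,000/well) received 5-Fluorouridine plus compound or DMSO for 16 hr at 37 °C. Luciferase was read by ONE-Glo luminescence after 30 min at room temperature.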
SMN2 splice up – enhancers of SMN2 splice variant expression; HEK293 SMN2-luciferase splicing reporter, luminescence, 30-36 h; Potency, µM (series often up to 46.1 µM), hits mostly activators; 2.8% of 210,000 active; AID 1458; note: nearly all actives have a fitted effect of over 55% in size
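HEK293 cells carry an SMN2 […]–luciferase reporter in which exon 7 inclusion puts luciferase in frame. Cells were plated 10-12 h before compound addition, then incubated 30-36 h at 37C. ONE-Glo luminescence was read; sodium butyrate at 4.5 mM final served as control.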
FLuc modulator – counter-screen for miR-21 project: firefly luciferase inhibitors or activators; purified FLuc, Km substrates, luminescence inhibition; Potency, µM (top dose mostly 57.5 µM), actives largely listed as inhibitors; P08659; 6.9% of 360,000 active; AID 588342; note: nearly all actives have a fitted effect of over 55% in size
Target sequence (P08659 whole entry, looked up): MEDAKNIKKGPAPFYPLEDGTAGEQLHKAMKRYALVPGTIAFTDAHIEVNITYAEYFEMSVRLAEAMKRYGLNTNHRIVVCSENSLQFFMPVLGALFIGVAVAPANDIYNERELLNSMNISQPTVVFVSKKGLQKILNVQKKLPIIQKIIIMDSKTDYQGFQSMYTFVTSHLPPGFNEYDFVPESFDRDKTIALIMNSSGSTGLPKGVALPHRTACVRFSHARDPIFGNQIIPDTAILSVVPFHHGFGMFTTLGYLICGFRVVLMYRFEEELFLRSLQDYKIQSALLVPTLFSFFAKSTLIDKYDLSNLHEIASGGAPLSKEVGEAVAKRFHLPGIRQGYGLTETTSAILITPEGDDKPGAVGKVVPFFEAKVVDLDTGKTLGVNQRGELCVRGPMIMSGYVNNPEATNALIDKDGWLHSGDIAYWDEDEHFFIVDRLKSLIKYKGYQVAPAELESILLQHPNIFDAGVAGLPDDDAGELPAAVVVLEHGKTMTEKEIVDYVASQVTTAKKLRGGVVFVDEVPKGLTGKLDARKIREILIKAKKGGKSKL
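Biochemical qHTS of compounds, final roughly 60 µM downward over six points, against 10 nM purified firefly luciferase using Km concentrations of substrates (10 uM D-luciferin, 10 uM ATP) in Tris acetate pH 7.5 buffer; luminescence output.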
A number is an active result; . = inactive; ? = inconclusive; / = no result shown; [ ] = another dose, or the depositor's remark. Calls come from the whole dose curve; as a rule, active = well fitted curve in the direction sought with a large enough effect; inconclusive = small, poorly fitted or top-dose-only effect, or another doubt; inactive = no such curve, though single readings can be large; an effect the other way counts as inactive or inconclusive.

SMILES | ELG1 genotox | Rab9 promoter act | NPC1 prom act | ELG1 repair inh | SMN2 splice up | FLuc modulator
Nc1ccc(S(=O)(=O)c2ccc(NCN3C(=O)NC(=O)C(=O)C3=O)cc2)cc1 | / | / | / | / | .[9.22 µM] | /
O=C(CSc1nnc(NC(=O)c2ccccc2[N+](=O)[O-])s1)NCc1ccco1 | . | . | . | . | / | 13µM
CCN(CCO)c1ccc(N=Cc2c(O)n(C)c(=S)[nH]c2=O)cc1 | . | ? | ? | ? | / | 1.7µM
COc1ccc(-c2nc3ccccc3c(=O)n2-c2nccs2)cc1 | . | . | . | . | . | 24µM
COc1ccc(C=O)cc1OC | / | / | / | / | . | /
CCC12CCN(CCc3ccc(F)cc3)CC1Oc1c(O)cccc12 (centres undefined) | / | / | / | / | / | .
Cc1ccc(-n2c(C)cc(/C=C3/C(=O)NC(=O)N(Cc4ccco4)C3=O)c2C)cc1 | . | . | . | . | . | 19µM
OC(c1ccccc1)(c1ccccc1)C1CCCN1 (centres undefined) | ? | 3.2µM | . | ? | . | 12µM
CCCCN1C(=O)NC(=O)C2(Cc3c(nc4c(C)cccn4c3=O)N3CCc4ccccc4C32)C1=O (centres undefined) | . | . | . | 21µM | . | .
C=C(C)c1ccccc1 | . | . | . | . | . | .
CN1C[C@H](C(=O)N[C@@]2(C)O[C@@]3(O)[C@H]4CCCN4C(=O)[C@@H](Cc4ccccc4)N3C2=O)C=C2c3cccc4[nH]cc(c34)C[C@@H]21 | / | / | / | / | .[9.22 µM] | /
c1ccc(N=Nc2ccccc2)cc1 | / | / | / | / | . | /
COc1ccc(CCn2c(O)c(C=NCc3cccnc3)c(=O)[nH]c2=O)cc1OC | . | . | . | . | . | .
COc1ccc2o/c(=N\O)c(C(=O)Nc3ccc(C)cc3)cc2c1 | ? | . | . | . | / | ?
CCCC[N+]12CCC(CC1)C(C(O)(c1ccccc1)c1ccccc1)C2 (centres undefined) | . | . | . | . | / | .
CCOc1ccc(-c2cc(C)[n+](CCN3CCOCC3)c(-c3ccc(OCC)cc3)c2)cc1 | . | . | . | 16µM | / | .
O=C(O)c1cn(Cc2ccccc2)nc1-c1ccccc1 | . | . | . | . | . | .
COc1cc2c(cc1OC)[C@@]13CCN4CC5=CCO[C@H](CC(=O)O)[C@@H]([C@H]1N2)[C@H]5C[C@H]43 | / | / | / | / | .[9.22 µM] | /
Clc1ccc(C(c2ccc(Cl)cc2)C(Cl)Cl)cc1 | / | / | / | / | . | /
Cc1cc(C=C2C(=O)NC(=S)NC2=O)c(C)n1C1CCCC1 | 21µM | . | . | ? | . | 1.5µM
COc1ccc(P2(=O)Nc3ccccc3N2)cc1 | . | . | . | ? | . | 7.6µM
O=C(CCCCCCCCCCC(=O)NCc1cccnc1)NCc1cccnc1 | . | . | . | 3.7µM | / | .
COc1ccc(-c2nc3ccccc3c(=O)n2-c2ccc(OC)cc2)cc1 | . | . | . | . | / | .
O=C1NC(=O)C(=Cc2ccc(-c3ccc(Cl)cc3)o2)C(=O)N1 | . | . | . | ? | / | 6.7µM
COc1ccc(Cc2nccc3cc(OC)c(OC)cc23)cc1OC | ? | . | . | . | . | .
SMILES | ELG1 genotox | Rab9 promoter act | NPC1 prom act | ELG1 repair inh | SMN2 splice up | FLuc modulator
CC(=O)c1ccc2c(c1)C1C(Cl)C(Sc3ccccc3[N+](=O)[O-])CC1C(c1ccccc1[N+](=O)[O-])N2 (centres undefined) | . | . | . | 4.1µM | . | .
CCN(CC)c1ccc(N=Cc2c(O)n(CCc3ccc(OC)c(OC)c3)c(=O)[nH]c2=O)cc1 | . | . | . | 2.6µM | . | .
Cc1cc(/C=C2\C(=O)NC(=O)N(Cc3ccco3)C2=O)c(C)n1-c1ccc(C(=O)O)cc1 | . | . | . | . | / | .
COc1cc(N2CCOCC2)ccc1/C=C1\C(=O)NC(=O)N(Cc2ccc3c(c2)OCO3)C1=O | . | . | . | . | . | 17µM
Oc1c(Cl)cccc1Cl | / | / | / | / | . | /
Cc1ccccc1-n1c(C)cc(/C=C2/C(=O)NC(=O)N(Cc3ccco3)C2=O)c1C | . | . | . | . | . | 19µM
CCOC(=O)Cn1cc(C(=O)c2ccccc2)c2ccccc21 | . | . | . | . | / | .
O=C1c2cccc3cccc(c23)C(=O)N1CCN1CCN(C(=S)Nc2ccccc2)CC1 | . | . | . | 16µM | . | .
Cc1cc(/C=C2\C(=O)NC(=O)N(Cc3ccco3)C2=O)c(C)n1-c1ccc(O)cc1 | . | . | . | . | / | 15µM
O=C(Cl)C(Cl)(Cl)Cl | / | / | / | / | . | /
CC1(C)[C@@H]2CC[C@]1(C)CN(CCC[N+](C)(C)C)C2 | / | / | / | / | .[9.22 µM] | /
O=[As](O)(O)c1ccc(NCc2ccccc2)cc1 | / | / | / | / | .[9.22 µM] | /
CC1(C)N=C(N)N=C(N)N1c1cccc(C(=O)Nc2ccc(S(=O)(=O)F)cc2)c1 | / | / | / | / | .[9.22 µM] | /
O=C(CSc1nnc(NC(=O)c2cc(Br)ccc2Cl)s1)NCC1CCCO1 (centres undefined) | . | . | . | . | / | ?
CNC(=O)COC(=O)c1ccc(-c2nc3ccccc3s2)s1 | 3.7µM | . | ? | ? | 16µM | 1.1µM
CCCCOc1ccc(CN2CCN(CCO)CC2)cc1 | ? | . | . | . | . | .
Cc1ccc(N2C(=O)NC(=O)/C(=C\c3cc(C)n(-c4ccc(C(=O)O)cc4)c3C)C2=O)cc1 | . | . | . | . | / | .
Cn1cccc1/C=C1\C(=O)NC(=O)N(Cc2ccco2)C1=O | . | . | . | . | . | .
Cc1ccc(OC(=O)c2ccc(Br)o2)cc1 | . | . | . | ? | . | 4.8µM
CCOC(=O)CSc1ncnc2c1cnn2-c1ccccc1 | . | . | . | . | ? | 12µM
Cc1cc(C=C2C(=O)N(C)C(=S)N(C)C2=O)c(C)n1C1CCCCC1 | . | . | . | . | . | 3.4µM
CCCCCCOc1ccc(CN2CCN(CCO)CC2)cc1 | 8.2µM | 4µM | 2.2µM | ? | . | 19µM
Cc1cccn2c(=O)c3c(nc12)N1CCc2ccccc2C1C1(C3)C(=O)NC(=O)N(C)C1=O (centres undefined) | . | . | . | 13µM | . | .
Clc1cccc(/C=N\Nc2nccs2)c1 | 21µM | ? | ? | ? | . | 13µM
C1C[C@@H]2CN(CCCN3CCOCC3)[C@@H](C1)O2 | / | / | / | / | .[9.22 µM] | /
SMILES | ELG1 genotox | Rab9 promoter act | NPC1 prom act | ELG1 repair inh | SMN2 splice up | FLuc modulator
CSc1ccc2c(c1)c(CCN)c(C)n2Cc1ccccc1Cl | / | / | / | / | .[9.22 µM] | /
CN(C)Cc1ccccc1OC(=O)N(C)C | . | . | . | . | . | .
O=C(Oc1ccc2ccccc2c1)c1ccco1 | . | . | . | . | . | 12µM
CN(C)c1ccc(CCN2CCOCC2)cc1 | ? | . | . | ? | / | 17µM
COc1ccc(C=O)cc1 | . | . | . | . | . | .
CC(=O)O[C@H]1CC[C@H]2[C@@H]3CCC4=C[C@@H](C5SCCS5)[C@H](OC(C)=O)C[C@]4(C)[C@H]3CC[C@@]12C | / | / | / | / | .[9.22 µM] | /
c1ccc(-c2nc(N3CCOCC3)s[n+]2-c2ccccc2)cc1 | . | . | . | ? | . | 7.6µM
CN(C)c1ccccc1 | / | / | / | / | . | /
